These results are taken from PubChem BioAssay (NCATS).

Records with an inconclusive call do not appear. A call without a number means that no potency is given here. Activity calls are given as the source filed them. Calls come from the whole dose curve; as a rule, active = well fitted cell-killing curve with a large enough effect; inconclusive = small, poorly fitted or top-dose-only effect, or effect the other way; inactive = no such curve, though single readings can be large or run the other way.
Potency is the fitted concentration of half-maximal effect.

A short description of this experiment: qHTS of pediatric cancer cell lines to identify multiple opportunities for drug repurposing: Confirmatory screen for NB-EBc1 cells (AID 1347115).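 Note: cells exposed to compound for 48 h before the viability read; nearly all actives have a fitted effect of over 45% in size.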 The following applies: NB-EBc1 neuroblastoma cells, viability (cytotoxicity); series mostly up to 45.9 µM. The text has this: Drug repurposing or repositioning has been offered as a strategy for drug development in oncology programs. This approach has special potential for childhood cancers and other rare or orphan diseases, where the expected return on new drug development has been a disincentive to pharmaceuticals.
In this project we exploit the poly-pharmacology of drugs to discover new indications via phenotypic screening of a panel of 19 well-characterized cell lines derived from solid tumors seen in children and adolescents. The goal is to identify approved drugs with previously unrecognized anticancer properties that has the potential to reveal new mechanisms and biological processes involved in carcinogenesis or drug resistance. We employed a titration-based paradigm (quantitative high-throughput screening or qHTS), where all compounds were tested at multiple concentrations for their effect on cell viability. Concentration-response curves (CRCs) were derived directly from the primary screen, and both potency and efficacy values were used to identify compounds with robust bioactivity profiles. We screened the NIH Chemical Genomics Center (NCGC) Pharmaceutical Collection (NPC) and Mechanism Interrogation Plate (MIPE) small molecule collections of approved and investigational compounds against these cell lines; and measured metabolically active cells after 48 hours of compound treatment as a proxy for cell viability.
Assay Submitter: Nathalia J. Martinez, National Center for Advancing Translational Sciences, National Institutes of Health, Rockville, MD, USA; email: natalia.martinez@nih.gov
[1] Shen, M et al. Quantitative high-throughput phenotypic screening of pediatric cancer cell lines identifies multiple opportunities for drug repurposing. Oncotarget 2017 Dec 19;9(4):4758-4772. PMID 29435139.
The cells were obtained from University of North Carolina (UNC), Pediatric Preclinical Testing Program (PPT), and Coriell Institute (CI).
qHTS cell viability assay:
Cells were assayed in growth media at a density of 500-1,000 cells/well. Five microliters of cells were dispensed into 1,536-well, white, solid-bottom, TC-treated plates (Greiner Bio One) using a multidrop dispenser and incubated at 37 degrees C, 5% CO2, under a humidified atmosphere for 5 hours. Twenty-three nanoliters of compounds and controls (neutral control DMSO or positive control bortezomib at final concentration of 2.3 µM) were subsequently transferred by Kalypsys pintool. For primary screens, the MIPE collection was tested at 11-point dilutions (final concentrations range from 0.78 nM to 46 µM) and the NPC collection at 8-point dilutions (final concentrations range from 0.59 nM to 46 µM). Compounds tested in follow-up screens were assayed at 11-point dilutions. Cells were incubated for 48 hours, followed by addition of 3 µL of CellTiter-Glo (Promega). After a 15 min incubation at room temperature, samples were analyzed for luminescence intensity using a ViewLux High-throughput CCD imager equipped with clear filters.
(qHTS replaces the single test concentration by a dilution series.)
`CC(=O)OCC(=O)[C@@]1(O)[C@H](C)C[C@H]2[C@@H]3C=C(C)C4=Cc5c(cnn5-c5ccccc5)C[C@]4(C)[C@@H]3[C@@H](O)C[C@@]21C`: the Potency is 23.3 µM (active).

As to `C=CC(=O)Nc1cccc(Oc2nc(Nc3ccc(N4CCN(C)CC4)cc3)ncc2Cl)c1`, the Potency is 18.5 µM (active).

For `CC1(C)CCC(c2ccc(Cl)cc2)=C(CN2CCN(c3ccc(C(=O)NS(=O)(=O)c4ccc(N[C@H](CCN5CCOCC5)CSc5ccccc5)c(S(=O)(=O)C(F)(F)F)c4)cc3)CC2)C1`, the Potency entry was “inactive”. As for `O=C(O)c1ccc2cc(-c3ccc(O)c(C45CC6CC(CC(C6)C4)C5)c3)ccc2c1`, the Potency is 0.737 µM (active).

With `Cc1cnc(Nc2ccc(F)cc2Cl)nc1-c1c[nH]c(C(=O)N[C@H](CO)c2cccc(Cl)c2)c1`, the Potency result is “inactive”. For `C=CC(=O)Nc1cc2c(Nc3ccc(F)c(Cl)c3)ncnc2cc1C#CC(C)(C)N1CCN(C)CC1` the value was 15.1 µM (active). In the case of `Cc1c(Cn2c(C)nc3c(C(=O)O)cc(N4CCOCC4)cc32)cccc1C(F)(F)F`, the Potency result is “inactive”. Consider `Cn1c2ccccc2c2c3c(c4c5ccccc5n(CCC#N)c4c21)CNC3=O`, for which the Potency is 23.3 µM (active). The entry for `Cc1nc(Nc2n[nH]c3c2CN(C(=O)N[C@H](CN(C)C)c2ccccc2)C3(C)C)c2sccc2n1` is “inactive”.

In the case of `CC1(C)OC2=C(C(=O)c3ccccc3C2=O)[C@H](NCc2ccccc2)[C@H]1O`, the Potency is 9.27 µM (active). For `Cc1cn2c(-c3cn[nH]c3)cnc2c(Nc2ccc(C(=O)N3CCNCC3)cc2F)n1`, the Potency entry is “inactive”. As to `CCNC(=O)Nc1ccc2ncc(Nc3ccc(C)cc3)nc2n1`, the Potency result was “inactive”.

As for `CCC1=C[C@@H]2CN(C1)Cc1c([nH]c3ccccc13)[C@@](C(=O)OC)(c1cc3c(cc1OC)N(C)[C@@H]1[C@@](O)(C(=O)OC)[C@H](OC(C)=O)[C@]4(CC)C=CCN5CC[C@]31[C@@H]54)C2`, the Potency result was “inactive”. Turning to `O=C(C=Cc1cccnc1)NCCCCC1CCN(C(=O)c2ccccc2)CC1`, the Potency entry was “inactive”. As for `CN(C)CC(C)(C)CNc1nn2c(-c3ccccc3)nnc2cc1C1CCC1`, the Potency result was “inactive”. On to `Nc1ccccc1NC(=O)c1ccc(CNc2nccc(-c3cccnc3)n2)cc1`, for which the Potency result is “inactive”.

For the compound `Cc1cn(-c2cc(NC(=O)c3ccc(C)c(Nc4nccc(-c5cccnc5)n4)c3)cc(C(F)(F)F)c2)cn1`, the Potency result is “inactive”. With `CCN1CCN(Cc2ccc(-c3cc4c(N[C@H](C)c5ccccc5)ncnc4[nH]3)cc2)CC1`, the Potency was 38 µM (active). For `C=CC(=O)Nc1cccc(Oc2nc(Nc3ccc(N4CCN(C)CC4)cc3OC)ncc2Cl)c1` the value was “inactive”; for `CC(C)(C)NC(=O)[C@H]1CN(Cc2cccnc2)CCN1C[C@@H](O)C[C@@H](Cc1ccccc1)C(=O)N[C@H]1c2ccccc2C[C@H]1O`, “inactive”. For the compound `COc1ccc(-n2nc(C(N)=O)c3c2C(=O)N(c2ccc(N4CCCCC4=O)cc2)CC3)cc1`, the Potency entry was “inactive”. With `COc1cc2c(Oc3ccc(NC(=O)C4(C(=O)Nc5ccc(F)cc5)CC4)cc3F)ccnc2cc1OCCCN1CCOCC1`, the Potency was 13.1 µM (active). As to `COCCn1c2c([n+](Cc3cnccn3)c1C)C(=O)c1ccccc1C2=O`, the Potency was 1.04 µM (active). For the compound `CN1CC[C@@H](c2c(O)cc(O)c3c(=O)cc(-c4ccccc4Cl)oc23)[C@@H](O)C1`, the Potency result is “inactive”. The figure for `CC(NCc1ccc2c(c1)nc(NC(=O)c1ccc(-c3cn[nH]c3)s1)n2CC(C)(C)O)C(C)(C)C` (stereo not given) is 0.827 µM (active); for `C=CC(=O)N1CCC[C@@H](n2nc(-c3ccc(Oc4ccccc4)cc3)c3c(N)ncnc32)C1` it is 9.27 µM (active); for `COc1cccc(Nc2c(C(N)=O)cnc3c(C)cc(S(=O)(=O)c4cccc(C(=O)N(C)C)c4)cc23)c1` it is “inactive”. As for `COc1cccc2nc(-c3cccs3)nc(NN3C(=O)C=C(C)C3=O)c12`, the Potency was 2.08 µM (active).

For the compound `COC(=O)c1ccc2c(C(=Nc3ccc(N(C)C(=O)CN4CCN(C)CC4)cc3)c3ccccc3)c(O)[nH]c2c1`, the Potency result was “inactive”. For `Cc1cc(N2CCOCC2)cc2[nH]c(-c3c(NC[C@@H](O)c4cccc(Cl)c4)cc[nH]c3=O)nc12` the value was 1.17 µM (active); for `Cc1[nH]c2ccccc2c1CCNCc1ccc(C=CC(=O)NO)cc1`, 0.369 µM (active). For `CC(C)(C)c1cc(C(C)(C)C)c(NC(=O)c2c[nH]c3ccccc3c2=O)cc1O` the value was 16.5 µM (active); for `C[C@@]12O[C@@H](C[C@]1(O)CO)n1c3ccccc3c3c4c(c5c6ccccc6n2c5c31)CNC4=O`, 5.85 µM (active); for `O=C(C=Cc1cccc(S(=O)(=O)Nc2ccccc2)c1)NO`, 2.14 µM (active).

As to `CN1CCN(Cc2ccc(NC(=O)Nc3ccc(Oc4cc(NC(=O)C5CC5)ncn4)cc3)cc2C(F)(F)F)CC1`, the Potency was 23.3 µM (active). On to `CCC(=C(c1ccccc1)c1ccc(OCCN(C)C)cc1)c1ccccc1`, for which the Potency entry was “inactive”. Turning to `C=C1C(=CC=C2CCC[C@]3(C)[C@@H]([C@H](C)C=C[C@H](C)C(C)C)CC[C@@H]23)C[C@@H](O)C[C@@H]1O`, the Potency was 4.14 µM (active). For `CC=C1NC(=O)[C@H]2CSSCCC=C[C@H](CC(=O)N[C@H](C(C)C)C(=O)N2)OC(=O)[C@H](C(C)C)NC1=O` the value was “inactive”.

Take `Cn1c(=O)n(-c2ccc(C(C)(C)C#N)cc2)c2c3cc(-c4cnc5ccccc5c4)ccc3ncc21`: the Potency was 7.37 µM (active). In the case of `COc1ccc(F)c(F)c1C(=O)c1cnc(NC2CCN(S(C)(=O)=O)CC2)nc1N`, the Potency result is “inactive”.
